Data as given in PubChem BioAssay (NCATS).
“And” between values parts separate entries of the source, which are not always exact repeats. Identical values can stand only once. Records with an inconclusive call do not appear. The source made the active and inactive calls. Unless noted, calls come from the whole dose curve; as a rule, active = well fitted curve in the direction sought with a large enough effect; inconclusive = small, poorly fitted or top-dose-only effect, or another doubt; inactive = no such curve, though single readings can be large; an effect the other way counts as inactive or inconclusive.

Assays:
[1] = target: Cellular tumor antigen p53 (Homo sapiens) (UniProt P04637); experiment: Primary qHTS for small molecule compounds that upregulate eGFP-tagged delta133p53alpha (in N-terminal) cells. (AID 2060322); conditions: NCI-H358 eGFP-delta133p53alpha fluorescence, 24 h; activation: active compounds read high; note: nearly all actives have a fitted effect of over 75% in size; note: potency is the fitted concentration of half-maximal effect;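 for activation: series mostly up to about 56 µM; 0% = DMSO vehicle and 100% = reference activator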
Cellular tumor antigen p53 (Homo sapiens), sequence (P04637 whole entry, looked up): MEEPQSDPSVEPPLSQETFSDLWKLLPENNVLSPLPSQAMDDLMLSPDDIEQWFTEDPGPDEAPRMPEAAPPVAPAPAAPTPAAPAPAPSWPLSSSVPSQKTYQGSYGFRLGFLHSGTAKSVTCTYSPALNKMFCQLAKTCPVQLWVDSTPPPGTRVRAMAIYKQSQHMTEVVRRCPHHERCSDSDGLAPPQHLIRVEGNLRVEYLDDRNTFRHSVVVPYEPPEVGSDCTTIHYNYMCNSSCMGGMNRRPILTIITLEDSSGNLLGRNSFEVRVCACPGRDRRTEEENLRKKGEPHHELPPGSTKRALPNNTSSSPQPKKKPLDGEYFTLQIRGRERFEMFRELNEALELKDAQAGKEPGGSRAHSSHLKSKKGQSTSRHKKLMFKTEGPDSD
Summary of the method: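 NCI-H358 cells pre-induced 24 h with 10 ng/ml doxycycline to express N-terminal eGFP-delta133p53alpha, then dosed 24 h at 37C without doxycycline; fixed, Hoechst-stained, GFP intensity by laser scanning cytometry, normalized to DMSO (0%) and 57.5 uM 5-azacytidine (100%).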

[2] = target: Aldehyde dehydrogenase, mitochondrial (Homo sapiens) (UniProt P05091); experiment: qHTS for Inhibitors of the Aldehyde Dehydrogenase Family (ALDH2) Confirmatory screens (AID 2061303; active = well fitted inhibition curve with a large enough effect; title and protocol of this record describe different tests; note: nearly all actives have a fitted effect of over 45% in size; note: potency is the fitted concentration of half-maximal effect; for activity change, negative = inhibition: % is set by controls: 0 for no effect and ±100 for the full control effect)
[3] = qHTS for Inhibitors of the Aldehyde Dehydrogenase Family (ALDH1A2, ALDH1A3, ALDH2, ALDH3A1) (AID 2061307); note: nearly all actives have a fitted effect of over 50% in size; for Potency: test system not described further here; potency is the fitted concentration of half-maximal effect; for activity change, negative = inhibition: % is set by controls: 0 for no effect and ±100 for the full control effect
[4] = target: Retinaldehyde dehydrogenase 3 (Homo sapiens) (UniProt P47895); experiment: qHTS for Inhibitors of the Aldehyde Dehydrogenase Family (ALDH1A3) Validation screen (AID 2061312); note: nearly all actives have a fitted effect of over 45% in size; note: potency is the fitted concentration of half-maximal effect; for activity change, negative = inhibition: % is set by controls: 0 for no effect and ±100 for the full control effect
[5] = target: Retinal dehydrogenase 2 (Homo sapiens) (UniProt O94788); experiment: qHTS for Inhibitors of the Aldehyde Dehydrogenase Family (ALDH1A2) Confirmation screens (AID 2061314); note: nearly all actives have a fitted effect of over 65% in size; note: potency is the fitted concentration of half-maximal effect; for activity, negative = inhibition: % is set by controls: 0 for no effect and ±100 for the full control effect
[6] = target: Retinaldehyde dehydrogenase 3 (Homo sapiens) (UniProt P47895); experiment: qHTS for Inhibitors of the Aldehyde Dehydrogenase Family (ALDH1A3) Primary screen (AID 2061315);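 note: plate controls were DMSO vehicle for no effect and reference inhibitor for full effect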
[7] = target: Aldehyde dehydrogenase, mitochondrial (Homo sapiens) (UniProt P05091); experiment: qHTS for Inhibitors of the Aldehyde Dehydrogenase Family (ALDH2) Primary screen (AID 2061308); note: nearly all actives have a fitted effect of over 55% in size; note: potency is the fitted concentration of half-maximal effect;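 for activity change, negative = inhibition: plate controls were vehicle for no effect and reference inhibitor for full effect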
[8] = BET inhibitor-based combinations targeting novel dependencies in MECOM-rearranged (r) AML: OCI-AML3 cell line (AID 2202232); conditions: Potency: OCI-AML3 viability; note: potency is the fitted concentration of half-maximal effect; nearly all actives have a fitted effect of over 35% in size
Summary of the method: (§1)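 Here, 11-point titrations of each agent were applied to 500 seeded cells and incubated 48 hr; CellTiter-Glo signal, scaled against DMSO and empty wells, was integrated as AUC, then Z-scored within the individual line.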

[9] = BET inhibitor-based combinations targeting novel dependencies in MECOM-rearranged (r) AML: HNT-34 cell line (AID 2202234); note: potency is the fitted concentration of half-maximal effect; nearly all actives have a fitted effect of over 35% in size
Summary of the method: (§2)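 Normalized to DMSO and empty-well controls, the luminescence data from CellTiter-Glo after 48 hr drug exposure were fitted across 11 concentrations. Reported metrics are area under the dose-response curve and its Z-transformed form.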

[10] = BET inhibitor-based combinations targeting novel dependencies in MECOM-rearranged (r) AML: UCSD-AML1 cell line (AID 2202235); note: potency is the fitted concentration of half-maximal effect; nearly all actives have a fitted effect of over 40% in size
Summary of the method: as §2

[11] = BET inhibitor-based combinations targeting novel dependencies in MECOM-rearranged (r) AML: AML-191 cell line (AID 2202236; note: potency is the fitted concentration of half-maximal effect; nearly all actives have a fitted effect of over 35% in size)
Summary of the method: as §1

[12] = BET inhibitor-based combinations targeting novel dependencies in MECOM-rearranged (r) AML: AML-194 cell line (AID 2202237; note: potency is the fitted concentration of half-maximal effect; nearly all actives have a fitted effect of over 40% in size)
Summary of the method: as §1

[13] = target: Retinaldehyde dehydrogenase 3 (Homo sapiens) (UniProt P47895); experiment: qHTS for Inhibitors of the Aldehyde Dehydrogenase Family (ALDH1A3) Confirmatory screens (AID 2061311); note: nearly all actives have a fitted effect of over 60% in size; note: potency is the fitted concentration of half-maximal effect
[14] = BET inhibitor-based combinations targeting novel dependencies in MECOM-rearranged (r) AML: SET-2 cell line (AID 2202231); conditions: SET-2 AML cells viability, CellTiter-Glo luminescence, 48 h; viability: active compounds read low, concentration not given here; note: potency is the fitted concentration of half-maximal effect; nearly all actives have a fitted effect of over 35% in size
Summary of the method: as §1

[15] = BET inhibitor-based combinations targeting novel dependencies in MECOM-rearranged (r) AML: MV-4-11 cell line (AID 2202233); note: potency is the fitted concentration of half-maximal effect; nearly all actives have a fitted effect of over 45% in size
Summary of the method: as §2

[16] = target: Aldehyde dehydrogenase 1A1 (Homo sapiens) (UniProt P00352); experiment: qHTS for Inhibitors of the Aldehyde Dehydrogenase Family (ALDH1A1) Confirmatory screens (AID 2061316); note: nearly all actives have a fitted effect of over 65% in size; note: potency is the fitted concentration of half-maximal effect

CO/N=C(/C(=O)N[C@@H]1C(=O)N2C(C(=O)O)=C(Cn3ccc(=N)n3CCO)CS[C@H]12)c1csc(N)n1
inactive: activation [1] 2.39% | Potency [2] | Potency [3] | Potency [4] | Potency [5] | Potency [6]

COc1cc(Nc2ncc(F)c(Nc3ccc4c(n3)NC(=O)C(C)(C)O4)n2)cc(OC)c1OC
inactive: activation [1] 7.29% | Potency [2] | Potency [3] | Potency [7]
active: Potency [8] 9.34 µM | Potency [9] 1.18 µM | Potency [10] 1.48 µM | Potency [11] 5.9 µM | Potency [12] 7.42 µM

C[C@@H]1CN(Cc2ncccn2)C[C@H]1c1nc2c(cnn2C2CCOCC2)c(=O)[nH]1
inactive: activation [1] 0.955% | Potency [2] | Potency [3] | Potency [13] | Potency [4] | Potency [5] | Potency [6]

COc1cccc2cc(-c3nc(C4CCC(C(=O)O)CC4)n4ncnc(N)c34)[nH]c12 (centres undefined)
inactive: activation [1] 12.5% and 16.7% | Potency [2] | Potency [7] | Potency [6]
active: Potency [3] 3.57 µM | Potency [14] 2.95 µM | Potency [8] 1.66 µM | Potency [15] 0.833 µM | Potency [9] 0.833 µM

CC1(C)CC(=O)c2c(C(F)(F)F)nn(-c3ccc(C(N)=O)c(NC4CCC(OC(=O)CN)CC4)c3)c2C1 (centres undefined)
active: Potency [14] 0.263 µM | Potency [8] 0.209 µM | Potency [15] 0.059 µM | Potency [9] 0.209 µM | Potency [10] 0.186 µM
inactive: activation [1] 38.8% and -1.67% | Potency [2] | Potency [3] | Potency [7] | Potency [6] | Potency [16]

COCCN(C(=O)c1cc(OC)c(OC)c(OC)c1)c1nc(-c2ccccc2)cs1
inactive: activation [1] 19.1% | Potency [2] | Potency [3] | Potency [13] | Potency [5] | Potency [16]

Cc1csc2c(N[C@@H](C)CN3CCN(S(=O)(=O)c4ccc(Cl)c(Cl)c4)CC3)ncnc12
inactive: activation [1] -2.86% | Potency [6]
active: Potency [2] 12.6 µM | Potency [3] 708 nM and 224 nM | Potency [16] 8.96 µM

Cc1ccc(-c2c(C(=O)CCl)n(CCCO)c3ncnc(N)c23)cc1
inactive: Potency [2] | Potency [3] | Potency [7] | Potency [6] | Potency [16]
active: Potency [1] 12 µM

CCCCNC(=O)[C@@H]1Cc2ccccc2N1C(=O)[C@@H](N)CC
inactive: activation [1] -9.55% | Potency [2] | Potency [3] | Potency [13] | Potency [5] | Potency [6] | Potency [16]

O=C(CN1C2=NCCN2c2ccccc21)c1ccc(-c2ccccc2)cc1
active: Potency [2] 3.57 µM | Potency [3] 3.57 µM | Potency [13] 31.6 µM
inactive: activation [1] 7.16% | Potency [4] | Potency [5] | Potency [6]

CN(C)C(=O)Nc1cccc(-c2ccc(N(C)C)cc2)c1
inactive: activation [1] -14.8% | Potency [2] | Potency [3] | Potency [7] | Potency [16]

O=C1CC(c2ccc([N+](=O)[O-])cc2)=NN1c1ccccc1
active: Potency [13] 11.3 µM
inactive: activation [1] -8.93% | Potency [2] | Potency [3] | Potency [16]

NC1(c2ccc(NC(=O)c3ccnc(-c4cc(C(=O)O)ccn4)c3)cc2)CC1
inactive: activation [1] 15.7% | Potency [2] | Potency [3] | Potency [7] | Potency [6]

CC[C@H](CO)Nc1nc(NCc2ccc(-c3ccccn3)cc2)c2ncn(C(C)C)c2n1
inactive: Potency [2] | Potency [3] | Potency [6] | Potency [16]
active: Potency [1] 0.536 µM

CC(=O)NC(C)c1cnc(-c2cnc(Oc3ccc(OC(C)C)cc3)s2)s1 (centres undefined)
inactive: activation [1] -20% | Potency [2] | Potency [7] | Potency [13] | Potency [4] | Potency [5] | Potency [6]

N[C@@H](CCNCc1ccc(Cl)cc1)C(=O)N1CCCCC1
inactive: activation [1] 1.91% | Potency [2] | Potency [3] | Potency [4] | Potency [5] | Potency [6] | Potency [16]

CN1CCN(C(=O)CN[C@@H]2C[C@H]2c2ccc(OCc3ccccc3)cc2)CC1
inactive: activation [1] 68.2%
active: Potency [2] 14.1 µM | Potency [13] 3.98 µM | Potency [4] 1.41 µM | Potency [16] 20.1 µM

O=C(O)c1cn(C2CC2)c2cc(N3C[C@@H]4C[C@H]3CN4)c(F)cc2c1=O
active: Potency [16] 31.8 µM
inactive: activation [1] 11.7% | Potency [2] | Potency [7] | Potency [13] | Potency [5] | Potency [6]

C[C@@H]1O[C@@H](O[C@H]2[C@H](O[C@H]3CO[C@@H](O[C@H]4CC[C@@]5(C)C(CC[C@]6(C)C5CC[C@]57OC[C@@]8(CC[C@](C)(CO)CC85)[C@H](O)C[C@]76C)C4(C)C)[C@H](O[C@@H]4O[C@H](CO)[C@@H](O)[C@H](O)[C@H]4O)[C@H]3O)O[C@H](CO)[C@@H](O)[C@@H]2O)[C@H](O)[C@H](O)[C@H]1O (some centres undefined)
inactive: activation [1] -4.58% | activity change, negative = inhibition [2] -29.1% [at 10 µM] | Potency [7] | activity, negative = inhibition [5] -8.29% [at 10 µM] | Potency [6] | activity change, negative = inhibition [16] -22.4% [at 10 µM]

C/C=C/C=C/c1cc2c(C=O)c(O)c(CC=C(C)C)cc2o1
active: Potency [1] 26.9 µM | Potency [2] 11.3 µM | Potency [7] 28.2 µM | Potency [5] 10.1 µM | Potency [16] 11.3 µM
inactive: Potency [6]

CC1(NC(=O)c2ccc(C#Cc3cccc(F)c3)cn2)COC1
inactive: activation [1] -11.9% | Potency [2] | Potency [7] | Potency [13] | Potency [4] | Potency [5] | Potency [6] | Potency [16]
